PubChem BioAssay (NCATS)
A number with no mark means an inactive call. Results filed as inconclusive are left out. A call without a number means that no potency is given here. The source made the active and inactive calls. Unless noted, the call rests on the fitted dose curve; in most records, active means well fitted curve in the direction sought with a large enough effect; inconclusive means small, poorly fitted or top-dose-only effect, or another doubt; inactive means no such curve, though single readings can be large; an effect the other way counts as inactive or inconclusive.

Columns and labels:
[1] = target: Cytochrome P450 1A2 (Homo sapiens) (UniProt P05177); assay: p450-cyp1a2 (AID 410; calls by dose curve; further: potency means the concentration at half of the fitted maximal effect)
Procedure, shortened: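 Luminescent demethylation readout: Luciferin-ME (100uM, equal to Km) turned over by 20nM CYP1A2 for 60 min at room temperature after NADPH regeneration addition, following 10 min compound preincubation. Normalization used 57 uM furafylline as full inhibition.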

[2] = target: Mitogen-activated protein kinase 10 (Mus musculus) (UniProt Q61831); assay: JNK3 AlphaScreen Assay (AID 530; active means well fitted curve in either direction with a large enough effect, not every such curve was filed as active;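 further: kinase came from lysate of stimulated human HepG2 cells; signal reports phosphorylation of biotinylated GST-cJun 1-79 at Ser73 with 10 µM ATP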)
Procedure, shortened: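 Phosphorylation of biotinylated GST-cJun(1-79) at Ser73 is measured by AlphaScreen proximity luminescence. Enzyme is JNK3 in HepG2 lysates activated with interleukin-1beta and tumor necrosis factor alpha; ATP is 10 uM final.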

[3] = target: Cytochrome P450 3A4 (Homo sapiens) (UniProt P08684); assay: qHTS Assay for Activators of Cytochrome P450 3A4 (AID 885); further: nearly all actives have a fitted effect of over 65% in size
Procedure, shortened: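 Activators are scored by enhanced luminescence from CYP3A4 conversion of luciferin-PPXE (25uM, equal to KM) to luciferin, after 60 min at RT with an NADPH-regenerating system.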

[4] = target: Cytochrome P450 3A4 (Homo sapiens) (UniProt P08684); assay: qHTS Assay for Inhibitors and Substrates of Cytochrome P450 3A4 (AID 884); further: potency means the concentration at half of the fitted maximal effect; nearly all actives have a fitted effect of over 50% in size
Procedure, shortened: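 Luminescent readout of luciferin produced by CYP3A4 (20 nM) dealkylation of Luciferin-PPXE, 25 uM (its KM). NADPH-driven reaction ran 60 min at RT after 10 min compound preincubation; data scaled to 57 uM ketoconazole as 100% inhibition.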

[5] = target: Cytochrome P450 2C19 (Homo sapiens) (UniProt P33261); assay: qHTS Assay for Inhibitors and Substrates of Cytochrome P450 2C19 (AID 899); further: potency means the concentration at half of the fitted maximal effect; nearly all actives have a fitted effect of over 60% in size
Procedure, shortened: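 NADPH-dependent conversion of Luciferin-H EGE (10uM, at KM) by 5nM enzyme in 50mM KPO4, 60 min at 37C following 10 min compound preincubation. Stopped with luciferin detection buffer; luminescence read after 20 min.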

[6] = NFAT Signaling Pathway (AID 444; active means well fitted curve in either direction with a large enough effect, not every such curve was filed as active;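 further: carbachol stimulus at about its EC50 of 1 µM final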); conditions: Jurkat NFAT-bla M1, carbachol, beta-lactamase ratio, 5 h
Procedure, shortened: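 Jurkat cells carrying an NFAT-driven β-lactamase reporter and co-transfected muscarinic M1 receptor were treated with compound plus carbachol (1 uM final, an EC50 level) for 5 h at 37 °C. CCF4 loading followed for 1 h at RT; 460/530 nm ratio gave %activity.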

[7] = Stat Signaling Pathway (AID 446; active means well fitted curve in either direction with a large enough effect, not every such curve was filed as active;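 further: ME-180 cervical cancer cells given 40 pM IL-6 alongside compound; SIE-controlled beta-lactamase reporter measured as 460/530 nm FRET emission ratio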); conditions: ME-180 (cervical carcinoma) SIE beta-lactamase reporter, IL-6 stimulated, 5 h
Procedure, shortened: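 Emission at 460 and 530 nm (excitation 405 nm) reports SIE-controlled beta-lactamase in ME-180 cells. Cells received compound with 40 pM IL-6 for 5 hrs at 37 C; data scaled between 300 pM IL-6 and 125 nM JAK-inhibitor controls.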

[8] = target: 3',5'-cyclic-AMP phosphodiesterase 4B (Homo sapiens) (UniProt Q07343); assay: qHTS Assay for Inhibitors of PDE-IV (AID 607; active means well fitted activation curve with a large enough effect in the main read-out, with a control signal flat, not every such curve was filed as active)
Procedure, shortened: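 The readout is membrane depolarisation from a cAMP-sensing CNG channel, detected with a potential dye at ex 535/em 590. Cells were HEK293-derived (endogenous PDE-IV) at 1000 cells/well, titrated up to 22.9 uM final.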

[9] = target: Cytochrome P450 2D6 (Homo sapiens) (UniProt P10635); assay: qHTS Assay for Inhibitors and Substrates of Cytochrome P450 2D6 (AID 891); further: nearly all actives have a fitted effect of over 60% in size;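 on activity change, negative = inhibition: luciferin methyl ether substrate demethylated by CYP2D6 with NADPH regeneration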
Procedure, shortened: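 Luminescent read-out of luciferin formed by 5 nM human CYP2D6 demethylating 30 uM Luciferin-ME EGE (Km level) over 60 min at room temperature after NADPH regeneration addition. Data normalized to full inhibition by 1.43 uM quinidine.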

[10] = target: DNA dC->dU-editing enzyme APOBEC-3G (Homo sapiens) (UniProt Q9HC16); assay: qHTS for inhibitors of Vif-A3G interactions: Validation (AID 588379)
Procedure, shortened: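 Yellow fluorescence (Ex 488, Em 500-530) of Vif-coexpressing HeLa A3G-eYFP cells, scanned by Acumen cytometer, reports blocked A3G degradation. Cells plated at 700/well overnight at 37 deg C before compound addition, then a further overnight compound incubation at 37 deg C.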

Sequence of Cytochrome P450 2D6 (Homo sapiens) (P10635 whole entry, looked up): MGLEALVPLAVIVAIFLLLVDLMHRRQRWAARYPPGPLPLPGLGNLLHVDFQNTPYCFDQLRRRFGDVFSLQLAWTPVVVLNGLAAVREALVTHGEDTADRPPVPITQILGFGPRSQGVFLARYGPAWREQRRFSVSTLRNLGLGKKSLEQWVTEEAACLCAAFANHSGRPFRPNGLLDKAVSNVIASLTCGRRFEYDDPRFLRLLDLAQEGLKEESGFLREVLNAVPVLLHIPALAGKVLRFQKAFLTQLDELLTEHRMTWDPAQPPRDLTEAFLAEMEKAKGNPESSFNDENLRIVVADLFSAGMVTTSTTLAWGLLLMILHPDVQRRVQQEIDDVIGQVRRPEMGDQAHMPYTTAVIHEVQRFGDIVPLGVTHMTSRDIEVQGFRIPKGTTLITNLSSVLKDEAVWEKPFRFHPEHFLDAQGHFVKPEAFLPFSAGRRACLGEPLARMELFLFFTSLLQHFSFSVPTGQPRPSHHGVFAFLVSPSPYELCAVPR
Sequence of 3',5'-cyclic-AMP phosphodiesterase 4B (Homo sapiens) (Q07343 whole entry, looked up): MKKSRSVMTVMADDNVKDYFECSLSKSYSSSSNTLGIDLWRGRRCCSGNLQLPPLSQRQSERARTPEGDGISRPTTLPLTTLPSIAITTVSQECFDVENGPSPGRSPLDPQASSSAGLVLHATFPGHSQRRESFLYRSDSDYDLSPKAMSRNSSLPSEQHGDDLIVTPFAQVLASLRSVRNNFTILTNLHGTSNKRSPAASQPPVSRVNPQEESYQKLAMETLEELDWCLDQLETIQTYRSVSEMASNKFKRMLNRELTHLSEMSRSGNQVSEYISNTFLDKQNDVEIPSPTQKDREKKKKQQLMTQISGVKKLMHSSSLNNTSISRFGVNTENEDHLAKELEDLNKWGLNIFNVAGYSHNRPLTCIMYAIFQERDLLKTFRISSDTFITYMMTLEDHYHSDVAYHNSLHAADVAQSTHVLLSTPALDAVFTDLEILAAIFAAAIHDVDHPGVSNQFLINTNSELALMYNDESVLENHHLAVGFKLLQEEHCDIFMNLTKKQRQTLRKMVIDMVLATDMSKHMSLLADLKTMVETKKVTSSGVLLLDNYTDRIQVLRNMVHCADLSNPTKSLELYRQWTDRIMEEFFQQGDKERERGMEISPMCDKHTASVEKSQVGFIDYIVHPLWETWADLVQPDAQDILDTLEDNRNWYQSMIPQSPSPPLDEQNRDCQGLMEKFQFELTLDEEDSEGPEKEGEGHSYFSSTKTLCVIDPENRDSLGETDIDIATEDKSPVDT
Sequence of Cytochrome P450 3A4 (Homo sapiens) (P08684 whole entry, looked up): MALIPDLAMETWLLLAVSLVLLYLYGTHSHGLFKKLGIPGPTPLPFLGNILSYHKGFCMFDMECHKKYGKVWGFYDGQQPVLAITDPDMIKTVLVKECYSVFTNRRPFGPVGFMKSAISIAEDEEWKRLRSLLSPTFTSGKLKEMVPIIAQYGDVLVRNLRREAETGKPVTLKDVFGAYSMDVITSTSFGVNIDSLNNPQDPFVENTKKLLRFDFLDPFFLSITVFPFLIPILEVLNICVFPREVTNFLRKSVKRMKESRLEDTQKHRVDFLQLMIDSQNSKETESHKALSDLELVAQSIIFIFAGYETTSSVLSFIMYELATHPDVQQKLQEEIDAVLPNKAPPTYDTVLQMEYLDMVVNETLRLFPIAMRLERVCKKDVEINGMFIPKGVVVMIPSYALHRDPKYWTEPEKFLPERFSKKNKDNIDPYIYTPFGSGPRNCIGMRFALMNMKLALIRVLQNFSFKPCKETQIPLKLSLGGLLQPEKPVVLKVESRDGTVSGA
Sequence of Cytochrome P450 1A2 (Homo sapiens) (P05177 whole entry, looked up): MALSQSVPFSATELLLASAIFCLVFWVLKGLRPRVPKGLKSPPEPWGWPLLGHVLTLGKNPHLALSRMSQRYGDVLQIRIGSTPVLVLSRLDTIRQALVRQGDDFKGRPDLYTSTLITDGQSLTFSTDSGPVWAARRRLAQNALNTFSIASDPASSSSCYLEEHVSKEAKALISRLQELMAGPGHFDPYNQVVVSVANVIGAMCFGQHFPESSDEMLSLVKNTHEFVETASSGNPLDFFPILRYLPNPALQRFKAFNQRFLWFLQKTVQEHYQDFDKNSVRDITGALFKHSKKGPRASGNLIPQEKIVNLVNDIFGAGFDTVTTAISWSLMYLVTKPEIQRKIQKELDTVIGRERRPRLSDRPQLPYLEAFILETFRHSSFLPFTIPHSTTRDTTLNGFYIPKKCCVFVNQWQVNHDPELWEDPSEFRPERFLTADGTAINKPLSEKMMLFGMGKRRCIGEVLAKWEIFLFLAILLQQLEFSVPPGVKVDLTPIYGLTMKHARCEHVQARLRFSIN
Sequence of Cytochrome P450 2C19 (Homo sapiens) (P33261 whole entry, looked up): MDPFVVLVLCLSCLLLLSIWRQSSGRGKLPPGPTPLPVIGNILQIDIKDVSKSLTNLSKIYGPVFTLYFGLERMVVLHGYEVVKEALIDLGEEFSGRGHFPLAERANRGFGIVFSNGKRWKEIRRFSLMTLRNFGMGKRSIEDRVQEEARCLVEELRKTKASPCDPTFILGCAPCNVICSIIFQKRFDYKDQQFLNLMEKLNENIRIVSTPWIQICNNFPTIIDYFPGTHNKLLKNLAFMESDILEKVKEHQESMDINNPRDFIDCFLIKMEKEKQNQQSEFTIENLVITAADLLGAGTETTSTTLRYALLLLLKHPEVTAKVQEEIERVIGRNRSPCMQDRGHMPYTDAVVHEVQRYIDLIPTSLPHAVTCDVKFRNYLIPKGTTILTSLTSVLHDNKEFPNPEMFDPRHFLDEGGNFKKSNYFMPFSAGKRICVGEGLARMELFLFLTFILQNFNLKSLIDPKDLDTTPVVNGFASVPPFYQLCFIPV
Sequence of DNA dC->dU-editing enzyme APOBEC-3G (Homo sapiens) (Q9HC16 whole entry, looked up): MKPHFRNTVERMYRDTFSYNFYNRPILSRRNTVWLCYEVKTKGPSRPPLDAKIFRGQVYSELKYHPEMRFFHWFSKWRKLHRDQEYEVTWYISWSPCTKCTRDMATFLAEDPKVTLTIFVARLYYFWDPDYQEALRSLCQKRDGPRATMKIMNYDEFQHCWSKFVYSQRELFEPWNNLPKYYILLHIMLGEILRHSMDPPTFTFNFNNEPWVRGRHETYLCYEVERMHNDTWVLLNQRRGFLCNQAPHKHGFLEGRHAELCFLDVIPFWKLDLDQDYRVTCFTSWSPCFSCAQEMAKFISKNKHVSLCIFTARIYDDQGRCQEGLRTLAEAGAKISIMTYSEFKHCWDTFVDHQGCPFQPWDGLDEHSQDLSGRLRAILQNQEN

For `CC(C)c1cccc2nc3c(c(C(C)(C)C)c12)Cn1c-3cccc1=O`, the Potency [1] was 12.6 µM (active), the Potency [2] was “inactive” and the Potency [3] was “inactive”.

In the case of `CCCC[C@@H]1C[C@H]1C(NC(=O)c1ccccc1)c1ccc(-c2ccccc2)cc1` (stereo partly specified), the Potency [1] is reported as 0.501 µM (active), the Potency [2] is reported as “inactive” and the Potency [3] is reported as “inactive”.

In the case of `CCC/C=C(\CCC)C(NC(=O)c1ccccc1)c1ccccc1` (stereo unspecified), the Potency [1] is reported as 10 µM (active), the Potency [2] is reported as “inactive” and the Potency [3] is reported as “inactive”.

With `CCC/C=C(\CCC)C(NS(=O)(=O)c1ccccc1)c1ccc(C(F)(F)F)cc1` (stereo unspecified) the Potency [1] was 12.6 µM (active), the Potency [4] was 6.31 µM (active) and the Potency [3] was “inactive”. The Potency [5] was 7.94 µM (active).

With `COc1cc2c(c(OC)c1OC)-c1ccc(OC)c(=O)cc1[C@H](NC(C)=O)CC2` the activity change, negative = inhibition ([6]; at 17.2 µM (top of the series)) was -4.77%, the activity change, negative = inhibition ([6]; at 38 µM (top of the series)) was 3.11% and the activity, negative = inhibition ([7]; at 17.2 µM (top of the series)) was 4.59%. For the same molecule, the activity, negative = inhibition ([7]; at 38 µM (top of the series)) was -18.3%, the Potency [8] was “inactive” and the Potency [9] was “inactive”. The outcome [9] was “inactive” and the outcome [10] was “inactive”.
